According to PubChem BioAssay AID1159580 (chemical genetic matrix, 2015):
Out of some 5,500 compounds screened, about 2,000 (36%) were called active. Inconclusive results (about 18%) are left out. Cut-off read from the data, not from the text of the source: active = normalized growth mostly below about 0.91 (no sharp cut-off); inconclusive = no clear call, values can overlap the other calls; inactive = mostly above about 0.92. The list shows a part of the results.

Experiment: chemical genetic growth profiling, strain panel (AID 1159580);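 note: tested at 20 µM; growth read once vehicle control cultures reached saturation at 30 °C; 1 = growth at the plate median or of vehicle wells; lower values mean less growth of the strain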
Conditions: S. cerevisiae deletion strains, growth OD

Measured: normalized growth

COc1ccc2c(c[n+](C)c3c4cc5c(cc4ccc23)OCO5)c1OC
active: locus YAL040C, strain CLN3, stronger effect = lower value 0.583 | locus YER002W, strain NOP16, stronger effect = lower value 0.58 | locus YGR078C, strain PAC10, stronger effect = lower value 0.496 | locus YMR307W, strain GAS1, stronger effect = lower value 0.131 | locus YNL175C, strain NOP13, stronger effect = lower value 0.519 | locus YNL197C, strain WHI3, stronger effect = lower value 0.69 | locus YNL224C, strain SQS1, stronger effect = lower value 0.255 | locus YOR083W, strain WHI5 (second series), stronger effect = lower value 0.175
